From PubChem BioAssay AID463173 (ICCB-Longwood Screening Facility, Harvard Medical School, 2010)
Hit rate of the full screen: of about 52,000 compounds, about 4,300 (8.3%) were called active. This is one part of a sample in which actives are shown more often than they occur. A number with no mark means an inactive call. Rule as the data show it: active = survival mostly below about 52% (no sharp cut-off); inactive = mostly above about 56%.

These compounds were tested on DeltatarO mutant (assay: S. aureus survival, RN4220 and DeltatarO strains – OD600, teichoic acid synthesis inhibitors, primary screen (AID 463173)). Settings: S. aureus RN4220 wild type/DeltatarO growth, OD600, 18 h, stronger effect = lower value, screened at 18.75 µg/mL (by protocol).
For `CCOc1ccc(CCNC(=O)c2ccc3c(c2)nc2n3CCOC2)cc1OCC`, the survival was 79%. For `Cc1cccc(N2CCN(CCNC(=O)Nc3ccc(Cl)cc3)CC2)c1C`, the survival was 66%. Work on `Cc1c(Cl)cccc1NC(=O)c1cc(-c2cccc(Cl)c2)on1` yielded a survival of 61%. `COc1ccc(C(=O)Nc2nc3n(n2)C(c2ccc(Cl)cc2)C=C(c2ccccc2)N3)cc1OC` (stereo not drawn) showed a survival of 59%. With `COc1ccc(NC(=O)c2c(NCc3sccc3C)sc3c2CCCCC3)c(OC)c1` the survival was 85%. `CC(C)(CO)C(O)C(=O)NN` (stereo not drawn) was tested, and the survival was 84%. With `COc1ccc(Nc2cc(C(=O)NCCCN(C)C3CCCCC3)c3ccccc3n2)cc1` the survival was 97%. `Cc1nc2nc(SCC(=O)Nc3cccc(Cl)c3)nn2c(C)c1Cc1ccccc1` showed a survival of 85%. In the case of `O=C(CCS(=O)(=O)c1nc(-c2cccs2)cc(C(F)(F)F)n1)Nc1cc(Br)ccc1O`, the survival is reported as 15% (active). For `Cc1c(C(=O)NCCN(C)C)sc2nc3n(c(=O)c12)CCC3`, the survival was 87%. With `COc1ccc(Nc2nnc(-c3cc4cc(Cl)ccc4oc3=O)s2)cc1` the survival was 81%. `CC1CCN(S(=O)(=O)c2ccc3c(c2)CCN3C(=O)Nc2ccc(Br)cc2F)CC1` showed a survival of 74%. With `O=S(=O)(c1ccc2oc(-c3cccnc3)nc2c1)c1ccc2oc(-c3cccnc3)nc2c1` the survival was 64%. Work on `NC1CCN(C(=O)NC2CCCCC2)CC1` yielded a survival of 89%. Compound `O=C(NC1CCCC1)c1ccc(CSc2nc3ccncc3n2Cc2ccc(F)cc2)cc1` has a survival of 68%. Compound `CCN1CCN(C(c2cccc(OC)c2)c2c(O)cc(C)n(Cc3ccco3)c2=O)CC1` (stereo not drawn) has a survival of 120%. `CC1(C)Cc2ccccc2C(=NCCC(=O)O)N1` was tested, and the survival was 79%. For `COc1ccccc1-c1cc(C(=O)N2CCCCC2C)no1` (stereo not drawn), the survival was 11% (active). `O=C(CNC(=O)c1ccc(Cl)cc1)OCc1cc(=O)n2nc(C3CC3)sc2n1` was tested, and the survival was 67%. For `Cc1ccc(N2CCN(C(=O)NCc3noc4ccccc34)CC2C)cc1` (stereo not drawn), the survival was 30% (active). Work on `C[C@H](NC(=O)OC(C)(C)C)c1nnc(SCc2ccc(Cl)cc2Cl)o1` yielded a survival of 54%. Compound `Cc1cccc(NS(=O)(=O)c2ccc(Cl)c(C(=O)Nc3ccccc3C)c2)c1` has a survival of 71%. In the case of `CCc1ccccc1NC(=O)c1cc(S(=O)(=O)NCCc2ccc(OC)c(OC)c2)ccc1F`, the survival is reported as 8% (active). `Cc1ccc(NC(=O)CN2C(=O)COc3ccc(S(=O)(=O)N4CCCCCC4)cc32)cc1Cl` showed a survival of 67%. Compound `Cc1ccc2nc(N3CCN(c4ccccc4F)CC3)c3nnnn3c2c1` has a survival of 87%. `CCCSc1oc(-c2cccs2)nc1S(=O)(=O)c1ccc(Cl)cc1` gave a survival of 65%. For `Cc1cccc(Nc2nc(Nc3cccc(C)c3)nc(N3CCOCC3)n2)c1`, the survival was 1% (active). `COc1ccc(CC(=O)Nc2ccc3nc(Nc4ccc(OC)cc4)cc(C)c3c2)cc1` showed a survival of 55%. Work on `Cc1ccc(-c2c(CN3CCN(c4cc(Cl)ccc4C)CC3)csc2C)cc1` yielded a survival of 51%. `Cc1ccc(NC(=O)CSc2nc3ccc(NC(=O)CCc4ccccc4)cc3s2)cc1` was tested, and the survival was 90%. `CCOC(=O)c1ccc(NS(=O)(=O)c2ccc3c(c2)n(C)c(=O)n3C)cc1` showed a survival of 96%. `COc1ccc(Br)cc1CNC(=O)CN1CCSc2ccccc21` was tested, and the survival was 88%. `CC(C)(Cc1ccc(O)cc1)NC(=O)c1ccccc1` showed a survival of 86%. Compound `Cc1cc(C)cc(C(=O)NCC(c2ccc(N(C)C)cc2)N2CCCC2)c1` (stereo not drawn) has a survival of 95%. `CCOc1ccccc1CNC(=O)CCCN1C(=O)COc2ccc(C)cc21` showed a survival of 93%. Work on `CC(NC(=O)Cn1c(=O)oc2cc(S(=O)(=O)N3CCCCCC3)ccc21)c1ccccc1` (stereo not drawn) yielded a survival of 82%. For `Cc1cc2nn(-c3ccccc3)nc2cc1NC(=O)c1cccc2c(Cl)cccc12`, the survival was 43% (active). Compound `COc1ccc(-n2cc(C(=O)NCCc3ccc(C)cc3)c3ccccc3c2=O)cc1` has a survival of 53%. `CCOc1cccc2c1N[C@@H](c1ccc(C(=O)O)cc1)[C@H]1CC=C[C@@H]21` was tested, and the survival was 68%. For `COc1ccccc1Nc1c2c(nc3ccc(NC(=O)/C=C/c4cccc(OC)c4OC)cc13)CCCC2`, the survival was 74%. For `CC(C)Oc1cccc(C(=O)Nc2ccc3oc(-c4cccc(Cl)c4)nc3c2)c1`, the survival was 28% (active). In the case of `CCc1ccc(Nc2nc(N)nc(CSc3nc4ccccc4s3)n2)cc1`, the survival is reported as 21% (active). With `Cc1ccc(-c2nc3n(n2)C(=O)CC(c2ccc(C)cc2)S3)cc1` (stereo not drawn) the survival was 90%. With `COc1cc(C(CC(=O)Nc2cccc(C(C)=O)c2)N2Cc3ccccc3C2=O)cc(OC)c1OC` (stereo not drawn) the survival was 67%. For `Cc1cccc(C)c1NC(=O)Cn1c(=O)n(CCC(=O)NCc2ccc3c(c2)OCO3)c(=O)c2sccc21`, the survival was 90%. In the case of `CCn1c2ccccc2c2cc(CN3CCN(Cc4ccc(Cl)cc4)CC3)ccc21`, the survival is reported as -1% (active). For `Cc1ccc(NC(=O)Cn2c(CCC(=O)O)ccc2-c2cccs2)cc1`, the survival was 56%. Work on `COc1cccc(CNC(=O)CSc2nc3ccccc3nc2Cc2ccc(C)cc2)c1OC` yielded a survival of 74%. Work on `O=C(NCCc1ccc(Cl)cc1)c1cc(-c2ccc(Cl)cc2)n[nH]1` yielded a survival of 68%. For `Cc1noc(-c2ccc(N(C)Cc3ccccc3)c([N+](=O)[O-])c2)n1`, the survival was 75%. `CCS(=O)(=O)c1cccc(C(=O)N2CCN(c3nc4c(C)ccc(Cl)c4s3)CC2)c1` was tested, and the survival was 78%. `CCOC(=O)c1c(C)n(C2CCCCC2)c2ccc(OCC(N)=O)cc12` was tested, and the survival was 69%. In the case of `CCOC(=O)c1c(NC(=O)c2nc(SCC)ncc2Cl)sc2c1CCCC2`, the survival is reported as 91%. In the case of `COc1ccc(-n2ncc3c(NCCCOC(C)C)ncnc32)cc1`, the survival is reported as 0% (active). In the case of `COc1ccccc1CNC(=O)CC(c1ccc(OC)c(OC)c1)N1Cc2ccccc2C1=O` (stereo not drawn), the survival is reported as 83%. In the case of `Cc1ccc(CNC(=O)c2ccc3c(c2)CCN3S(=O)(=O)c2ccccc2)cc1`, the survival is reported as 37% (active). `Cc1ccn2c(NC(=O)c3cccc(Cl)c3)c(-c3ccccc3)nc2c1` showed a survival of 65%. In the case of `CCCCNC(=O)c1[nH]c2ccccc2c1Sc1ccc(C)cc1`, the survival is reported as 75%.
